# Assay results published in PubChem BioAssay AID1159606 (Sanford-Burnham Center for Chemical Genomics, 2016).
# About 7,300 (2%) of roughly 360,000 compounds were called active. Cut-off read from the data, not from the text of the source: active = inhibition above about 50%; inactive = the rest. What follows is part of a selection rich in actives, with near analogues and random picks from the rest.
# Assay: inhibitors of TWEAK-Fn14 signaling, primary screen, luciferase reporter cells, uHTS (AID 1159606)
# Conditions: TWEAK-stimulated Fn14 reporter cells, luciferase luminescence, 8 h; at 10 µM; active compounds read high
row,Compound,inhibition
1,COc1cccc2sc(N(CCCN(C)C)C(=O)CCS(=O)(=O)c3ccccc3)nc12,77.6% (active)
2,O=C(NCCc1ccccc1)c1cccc(NC(=O)c2ccccc2)c1,-19.1% (inactive)
3,COc1ccc(CNC(=O)c2cc(C(=O)C3CC3)c[nH]2)cc1,-10.9% (inactive)
4,COC(=O)c1cc(=O)n(-c2c(Cl)cc(C(F)(F)F)cc2Cl)[nH]1,7.88% (inactive)
5,Cc1cc(C)c(C)c(S(=O)(=O)Nc2ccc(O)cc2)c1C,22.9% (inactive)
6,COc1cccc(-c2cc3nc(NCCOc4ccccc4Cl)n(C)c(=O)c3s2)c1,15.1% (inactive)
7,Cc1ccc(Oc2cc(NC(=O)CCCn3nc(C)c([N+](=O)[O-])c3C)cc([N+](=O)[O-])c2)cc1,29.9% (inactive)
8,CCc1ccccc1OCC(=O)Nc1nnc(C2CC2)s1,-23.1% (inactive)
9,CNc1cncc(-c2ccc(NS(C)(=O)=O)cc2)n1,34.6% (inactive)
10,CCCCn1nnnc1C1(C)CCC(=O)N1Cc1ccc(OC)c(OC)c1 (stereo not drawn),2.84% (inactive)
11,O=C1c2ccccc2C(=O)N1CC1c2ccccc2CCN1S(=O)(=O)c1ccccc1 (stereo not drawn),4.13% (inactive)
12,O=C(Nc1cc(S(=O)(=O)N2CCOCC2)ccc1N1CCOCC1)c1c(F)cccc1Cl,-8.44% (inactive)
13,CCCCCCN1CCN(C2CN(Cc3cn(Cc4ccc(F)cc4)nn3)S(=O)(=O)C2)CC1 (stereo not drawn),8.31% (inactive)
14,COc1ccc(CN(Cc2ccco2)S(=O)(=O)c2ccc(S(=O)(=O)N3CCCC3)cc2)cc1,-30.2% (inactive)
15,Cc1ccc(C)c(S(=O)(=O)N(C)c2ccc(OC(=O)C3CCN(C(=O)c4ccc(F)cc4)CC3)cc2)c1,-10.5% (inactive)
16,C/C(=N/OC(=O)c1cccc(C(F)(F)F)c1)c1cnccn1,-1.14% (inactive)
17,CC(C)CN(CC(C)C)CC(O)CN(c1ccccc1)S(=O)(=O)c1ccccc1[N+](=O)[O-] (stereo not drawn),16% (inactive)
18,Cc1ccc(S(=O)(=O)n2oc(=O)c(C3CCCCC3)c2N)cc1,2.92% (inactive)
19,CN(C(=O)COC(=O)Cn1cnc2c1c(=O)n(C)c(=O)n2C)C1(C#N)CCCCC1,-7.55% (inactive)
20,CCOC(=O)c1cc(-c2sc(NC(=O)c3ccccc3)nc2C)n(Cc2ccccc2)n1,54.7% (active)
21,COc1ccc(/C=N/Nc2ncnc3sc4c(c23)CCCC4)cc1O,91.4% (active)
22,CC(C)=C(NC(=O)c1ccco1)C(=O)NCCc1nc2ccccc2[nH]1,83.7% (active)
23,O=C(O)CSCc1ccc(C(=O)O)o1,-3.63% (inactive)
